TDP1 inh = blocks human tyrosyl-DNA phosphodiesterase 1. Potency, µM (doses to about 130 µM), for inactives: top-dose activity change, negative = inhibition, usual class: inhibitors. recombinant TDP1, AlphaScreen DNA substrate cleavage. hit rate 0.28% among 350,000. Q9NUW8; further: nearly all actives have a fitted effect of over 40% in size
Target sequence (Q9NUW8 whole entry, looked up): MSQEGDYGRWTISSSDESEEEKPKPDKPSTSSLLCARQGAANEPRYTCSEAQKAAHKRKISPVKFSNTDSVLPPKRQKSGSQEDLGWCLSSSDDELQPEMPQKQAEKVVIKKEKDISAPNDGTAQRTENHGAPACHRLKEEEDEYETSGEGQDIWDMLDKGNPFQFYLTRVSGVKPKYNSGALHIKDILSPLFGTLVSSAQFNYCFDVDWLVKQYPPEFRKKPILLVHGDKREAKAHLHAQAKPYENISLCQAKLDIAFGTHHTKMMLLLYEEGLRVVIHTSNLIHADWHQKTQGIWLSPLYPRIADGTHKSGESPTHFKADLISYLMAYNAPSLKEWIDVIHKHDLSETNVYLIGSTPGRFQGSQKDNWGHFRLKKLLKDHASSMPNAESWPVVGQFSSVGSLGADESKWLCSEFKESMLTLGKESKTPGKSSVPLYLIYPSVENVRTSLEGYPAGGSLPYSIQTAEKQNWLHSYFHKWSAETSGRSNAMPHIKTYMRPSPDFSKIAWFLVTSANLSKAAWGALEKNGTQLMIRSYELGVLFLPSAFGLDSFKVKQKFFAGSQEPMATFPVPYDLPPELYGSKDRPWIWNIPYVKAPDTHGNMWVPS
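E. coli-derived human Tdp1, 1 nM final. Cpd preinc 15 min RT; substrate 15 nM final, 5 min RT; AS bead mix 10 ug/ml final, 10 min RT. Signal loss = tyrosine-FITC cleavage. No-enzyme wells = max signal.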
VP16 counter = counter-screen for ROR gamma inhibitors: Gal4-VP16 reporter. hit rate 3.5% among 310,000. Potency, µM (titrated, usually from 53.6 µM), for inactives: top-dose activity, negative = inhibition, usual class: inhibitors. Drosophila S2 Gal4-VP16 UAS-luciferase, luminescence, 20 h;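 further: Gal4-VP16 expression switched on by copper sulfate through the metallothionein promoter; nearly all actives have a fitted effect of over 50% in size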
DT40 TDP1 no CPT = qHTS for Inhibitors of human tyrosyl-DNA phosphodiesterase 1 (TDP1): qHTS in cells in absence of CPT; DT40 Tdp1-/- hTDP1 cells, no CPT, ATP luminescence, 48 h; Potency, µM (series often up to 46.2 µM), without a hit: at the highest dose activity change, negative = growth inhibition, actives largely listed as inhibitors; hit rate 15% among 420,000; further: nearly all actives have a fitted effect of over 55% in size
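DT40 Tdp1-/-;hTDP1 cells, no CPT (DMSO vehicle only), 400 cells/well; compounds pin-transferred; ≥48 hr, 37 °C; CellTiter-Glo 30 min RT dark, luminescence read.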
RORgamma inh = inhibitors of mouse ROR gamma transcriptional activity; Drosophila S2 Gal4-RORgamma UAS-luciferase reporter, 20 h; Potency, µM (highest dose often 53.6 µM), without a hit: at the top dose activity change, negative = inhibition, hits mostly inhibitors; hit rate 5.4% among 310,000; further: nearly all actives have a fitted effect of over 60% in size
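Luminescence from a UAS-regulated Photinus luciferase reporter in stably transfected Drosophila Schneider cells is measured; decreased signal marks ROR gamma inhibition. Fusion expression is induced by 700 uM copper sulfate for 20 hr.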
TDP1 cell CPT = growth inhibition of DT40 Tdp1-/-;hTDP1 cells with camptothecin (screen for TDP1 inhibitors); Potency, µM (top dose mostly 46.2 µM), inactives show top-dose activity change, negative = growth inhibition, hits mostly inhibitors; chicken DT40 Tdp1-/-;hTDP1 cells + 20 nM CPT, ATP luminescence, 48 h; hit rate 12% among 420,000; further: nearly all actives have a fitted effect of over 55% in size
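Chicken DT40 Tdp1-/- cells stably complemented with human TDP1 were seeded at 400 cells/well in medium containing 20 nM camptothecin, exposed to pin-transferred compounds, and grown at 37 °C for at least 48 hr. Viability was read as ATP luminescence.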
An asterisk follows results filed as active; ? = inconclusive; · = no result given; [ ] = dose if it differs, or a comment. Only some compounds are listed: those with a hit (about 19% of all), similar ones and a draw of the others. The call rests on the fitted dose curve; in most records, active means well fitted curve in the direction sought with a large enough effect; inconclusive means small, poorly fitted or top-dose-only effect, or another doubt; inactive means no such curve, though single readings can be large; an effect the other way counts as inactive or inconclusive. On the % scale 0 is the no-effect control and ±100 the full control effect; potency means the concentration at half of the fitted maximal effect.

SMILES	TDP1 inh	VP16 counter	DT40 TDP1 no CPT	RORgamma inh	TDP1 cell CPT
CC(=O)NCc1ccc(S(=O)(=O)N2CCN(c3ccccn3)CC2)cc1	0%	12%	-12%	19%	-28%
Clc1ccc(COn2c(-c3ccccc3)nc3ccccc32)cc1	-5%	?	23µM*	10µM*	?
O=C1C=C(Nc2ccccc2)c2ccccc2C1=O	1%	?	4.6µM*	?	7.3µM*
CCC1CCCCN1C(=O)CSc1nc2c([nH]c3ccccc32)c(=O)n1-c1ccc(OC)cc1 (stereo not given)	8%	·	18µM*	·	?
CCOc1c2c(nc3ccc(Cl)cc13)CCC2	-1%	-24%	?	11µM*	?
CCOC(=O)c1c(S(=O)(=O)N2CCN(c3cc(Cl)ccc3C)CC2)c(C)n(C)c1C	7%	·	21µM*	·	?
CCOc1ccccc1C(=O)NCCNC(=O)c1ccccc1OCC	·	·	-25%	·	-17%
CCc1cccc(NC(=O)c2oc3ccc4c(c3c2C)C(=O)CC(C)(C)O4)c1	-3%	·	21µM*	·	?
Cc1ccc(C)c(NC(=O)Cn2c(=O)n(Cc3ccc4c(c3)OCO4)c(=O)c3ccc(C(=O)NC4CCCCC4)cc32)c1	-2%	·	?	·	2.6µM*
CCOC(=O)c1[nH]c2ccccc2c1NC(=O)c1ccc(S(=O)(=O)N2CCCCC2)cc1	-1%	-1%	23µM*	19%	?
CCn1c(=O)c(C(=O)Nc2ccccn2)c(O)c2ccccc21	-2%	2%	?	2%	5%
COc1cccc(S(=O)(=O)Nc2ccc3c(c2)[C@@H]2C[C@@H](CC(=O)NCc4ccc(Cl)cc4)O[C@@H](CO)[C@@H]2O3)c1	·	·	16µM*	·	18µM*
COc1ccc(C2(C(=O)NCCCN3CCOCC3)CCOCC2)cc1	4%	-5%	8%	3.5µM*	-5%
CC(C)(C)OC(=O)N1CCC(c2c(C(=O)NCCN3CCOCC3)cnn2-c2ccccc2)CC1	-2%	·	5.8µM*	·	5.8µM*
Cc1ccc(S(=O)(=O)N2CCCN(c3nc4cc(C)ccc4cc3C#N)CC2)cc1	·	-1%	?	-10%	?
O=C(NCc1ccccn1)c1ccc2c(c1)N(Cc1ccccc1)CCS2	6%	-1%	?	8%	?
Cn1ccc2c(-c3cncc4ccccc34)cc3c(c21)C1CCC3C1 (stereo not given)	·	·	18µM*	·	?
CC1=C(C(=O)N2CCN(c3ccc(Cl)cc3)CC2)C2(CCC(C)CC2)OC1=O (stereo not given)	5%	·	?	·	?
O=C(Nc1ccccc1)C1C(c2ccccc2)C1(Cl)Cl (stereo not given)	·	-11%	?	12%	?
CCOc1ccccc1C(=O)NCC(=O)NCc1ccc(S(=O)(=O)N2CCOCC2)cc1	1%	·	-18%	·	-9%
CCOCCc1nnc(N)s1	0%	0%	-11%	-17%	3%
CCN1CCCc2cc(CN(CCN3CCOCC3)C(=O)Nc3ccc(C)c(C)c3)ccc21	11%	1%	26µM*	18%	?
COc1cccc(-c2nnc(-c3ccc(C)o3)o2)c1	-2%	?	-11%	11µM*	7%
O=C(Nc1ccc(Br)cn1)c1cccc(C(=O)Nc2ccc(Br)cn2)c1	·	1.3µM*	?	?	?
COc1cccc(NC(=O)CN2C(=O)NC(CCc3ccccc3)C2=O)c1 (stereo not given)	-1%	·	-26%	·	?
SMILES	TDP1 inh	VP16 counter	DT40 TDP1 no CPT	RORgamma inh	TDP1 cell CPT
O=C(CSc1nnc(-c2cc3ccccc3cc2O)n1Cc1ccco1)c1ccc(F)cc1	1%	14µM*	16µM*	-33%	13µM*
CCOCCc1nn2c(=O)cc(COC(=O)c3ccc(NC(=O)c4cccs4)cc3)nc2s1	-1%	·	?	·	-7%
COc1ccc(-c2nc(CNS(=O)(=O)c3cccc(F)c3)cs2)cc1	5%	·	15µM*	·	-76%
CCSc1nc2c(c(=O)[nH]c(=O)n2C)n1Cc1ccc(Cl)cc1	-2%	-7%	?	0%	?
CCOC(=O)c1cccc(COC(=O)c2cccc(-c3nnc(-c4ccccc4)o3)c2)c1	3%	-29%	16µM*	-5%	26µM*
CCCCn1nnnc1C(c1cc2ccccc2o1)N(C)Cc1ccc(Cl)cc1 (stereo not given)	·	·	21µM*	·	?
Cc1cccc(NC(=S)NC(=O)c2ccc(Br)o2)c1C	-3%	?	-22%	3.5µM*	-8%
O=C(N/N=C/c1ccc2c(c1)OCO2)c1ccc2c(c1)OCCO2	3%	?	?	-31%	16µM*
CN(C(=O)CSc1nc2ccccc2[nH]1)C1CCS(=O)(=O)C1 (stereo not given)	0%	·	20%	·	5%
Cc1cc(Cl)ccc1OCCCC(=O)N/N=C/c1cccc([N+](=O)[O-])c1	-1%	-18%	?	11%[10 µM]	15µM*
Cc1ccc[n+](CC(=O)c2ccccc2)c1	·	2%	·	-11%	·
CC1(C)S[C@@H]2[C@H](NC(=O)[C@@H](NC(=O)N3CCNC3=O)c3ccccc3)C(=O)N2[C@H]1C(=O)O	13%[21 µM]	-8%[17 µM]	-11%[21.1 µM]	-10%[2.98 µM]	-9%[21.1 µM]
COc1ccc([C@H]2N[C@]3(CCCN(Cc4ccc(F)cc4)C3=O)[C@H]3C(=O)N(C)C(=O)[C@@H]23)cc1	·	·	-25%	·	-11%
COc1cccc(S(=O)(=O)Nc2ccc3c(c2)[C@H]2C[C@H](CC(=O)N[C@@H](C)c4ccccc4)O[C@H](CO)[C@H]2O3)c1	·	·	15µM*	·	?
COc1ccc(S(=O)(=O)N(C)C[C@H]2Oc3ncc(-c4ccncc4)cc3C(=O)N([C@@H](C)CO)C[C@@H]2C)cc1	·	·	?	·	-21%
CC(=O)Nc1cc(-c2cccc(C(=O)NCCN(C)C)c2)cn2c(-c3ccc(C(C)=O)cc3)cnc12	·	·	21µM*	·	?
O=c1nc(N(c2ccccc2)c2ccccc2)[nH]c(=O)[nH]1	1%	1%	-8%	?	-18%
CC1CCCC(NC(=O)c2ccc3c(=O)n(CC4CCCO4)c(=O)[nH]c3c2)C1C (stereo not given)	3%	1%	18µM*	7%	?
Cc1ccc(C(=O)Nc2cccc(C(F)(F)F)c2)cc1Nc1ccccn1	0%	1%	16µM*	34%	21µM*
CCSc1cc(N2CC(C)OC(C)C2)nc(-c2ccccc2Cl)n1 (stereo not given)	-4%	7%	?	-18%	?
COc1cc(CC(=O)OCC(=O)Nc2ccccc2C#N)cc(OC)c1OC	0%	·	-21%	·	-12%
CC(C(=O)Nc1ccc(S(=O)(=O)N2CCCC2)cc1)N(C)CC(=O)Nc1cccc(F)c1 (stereo not given)	0%	·	?	·	?
